PubChem BioAssay (NCI)
About 83,000 compounds went through this panel and 20% of them were active in at least one assay; those are over-represented in the sample as a whole.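 Cells were grown in 96-well plates and exposed to the test compound at a single concentration for 48 hours; results are reported as percent growth, with values below 10 considered active.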 Activity calls are given as the source filed them.

How the values were obtained:
Assay in all cases: NCI-60 one-dose screen, 48 h (100 = growth as untreated, 0 = no growth, -100 = all killed)
Settings in all cases: 10 µM unless noted
SR leukemia = test system: SR leukemia
RPMI-8226 leukemia = test system: RPMI-8226 leukemia
OVCAR-8 ovarian = test system: OVCAR-8 ovarian
OVCAR-5 ovarian = test system: OVCAR-5 ovarian
OVCAR-4 ovarian = test system: OVCAR-4 ovarian
SK-OV-3 ovarian = test system: SK-OV-3 ovarian
OVCAR-3 ovarian = test system: OVCAR-3 ovarian
NCI/ADR-RES ovarian = test system: NCI/ADR-RES ovarian
T-47D breast = test system: T-47D breast
BT-549 breast = test system: BT-549 breast
MDA-MB-435 melanoma = test system: MDA-MB-435 melanoma
SW-620 colon = test system: SW-620 colon
MCF7 breast = test system: MCF7 breast
HCT-116 colon = test system: HCT-116 colon
HCC-2998 colon = test system: HCC-2998 colon
KM12 colon = test system: KM12 colon
IGROV1 ovarian = test system: IGROV1 ovarian
HS 578T breast = test system: HS 578T breast

Measured: growth

CC(=O)OCC(=O)C1(O)C(C)CC2C3C=C(C)C4=Cc5c(cnn5-c5ccccc5)CC4(C)C3C(O)CC21C (stereo not drawn)
active: SR leukemia 2.76% | RPMI-8226 leukemia -18.3% | SW-620 colon -30% | HCT-116 colon 3.77% | KM12 colon -28.7%
inactive: OVCAR-8 ovarian 44.9% | OVCAR-5 ovarian 25.3% | OVCAR-4 ovarian 43.2% | SK-OV-3 ovarian 43.1% | OVCAR-3 ovarian 11.5% | NCI/ADR-RES ovarian 35% | T-47D breast 40.4% | BT-549 breast 21.5% | MDA-MB-435 melanoma 33.7% | MCF7 breast 12.8% | HCC-2998 colon 13.5%

Cc1ccc(Nc2cc(=S)nc(N)[nH]2)cc1C
inactive: SR leukemia 97.5% | RPMI-8226 leukemia 100% | OVCAR-8 ovarian 97.4% | OVCAR-5 ovarian 100% | OVCAR-4 ovarian 108% | IGROV1 ovarian 96% | OVCAR-3 ovarian 115% | HS 578T breast 98.6% | NCI/ADR-RES ovarian 105% | T-47D breast 89.2% | BT-549 breast 95.9% | MDA-MB-435 melanoma 103% | SW-620 colon 96.7% | MCF7 breast 88.5% | HCT-116 colon 90.1% | KM12 colon 102%

CCSc1ccc2c(c1)N(CCCN1CCN(C)CC1)c1ccccc1S2
inactive: RPMI-8226 leukemia 32.1% | OVCAR-8 ovarian 76.3% | OVCAR-5 ovarian 70% | OVCAR-4 ovarian 61.2% | SK-OV-3 ovarian 78.7% | OVCAR-3 ovarian 58.2% | HS 578T breast 61.4% | NCI/ADR-RES ovarian 60.8% | T-47D breast 47% | BT-549 breast 73.2% | SW-620 colon 45.5% | MCF7 breast 20.5% | HCT-116 colon 21.9% | HCC-2998 colon 13.4%
active: SR leukemia -15% | MDA-MB-435 melanoma -15.1% | KM12 colon 4.74%

Cc1ccccc1C(c1ccccc1)c1ccccc1C
inactive: SR leukemia 104% | RPMI-8226 leukemia 89.5% | OVCAR-8 ovarian 89.8% | OVCAR-5 ovarian 85% | OVCAR-4 ovarian 108% | SK-OV-3 ovarian 75.1% | IGROV1 ovarian 92.2% | OVCAR-3 ovarian 104% | HS 578T breast 106% | NCI/ADR-RES ovarian 104% | BT-549 breast 86.1% | MDA-MB-435 melanoma 105% | SW-620 colon 97.7% | MCF7 breast 98.8% | HCT-116 colon 73.2% | HCC-2998 colon 101% | KM12 colon 98.2%

CCc1c(Nc2ccc(C)cc2)nc(N)[nH]c1=O
inactive: SR leukemia 87.9% | RPMI-8226 leukemia 103% | OVCAR-8 ovarian 102% | OVCAR-5 ovarian 101% | OVCAR-4 ovarian 108% | SK-OV-3 ovarian 114% | IGROV1 ovarian 102% | OVCAR-3 ovarian 119% | HS 578T breast 111% | NCI/ADR-RES ovarian 106% | BT-549 breast 101% | MDA-MB-435 melanoma 106% | SW-620 colon 109% | MCF7 breast 93.7% | HCT-116 colon 98.6% | KM12 colon 102%

COc1cc(-c2cc(=O)oc3cc(O)ccc23)c(OC)c2c1OCO2
inactive: SR leukemia 84.2% | RPMI-8226 leukemia 60.2% | OVCAR-8 ovarian 91.6% | OVCAR-5 ovarian 91.6% | OVCAR-4 ovarian 68.9% | SK-OV-3 ovarian 125% | IGROV1 ovarian 91.5% | OVCAR-3 ovarian 92.7% | HS 578T breast 81.9% | NCI/ADR-RES ovarian 92.6% | BT-549 breast 90.9% | MDA-MB-435 melanoma 101% | SW-620 colon 96.6% | MCF7 breast 102% | HCT-116 colon 98.4% | HCC-2998 colon 97.3% | KM12 colon 93.8%

Fc1ccccc1CSc1ncnc2nc[nH]c12
inactive: SR leukemia 105% | RPMI-8226 leukemia 95.1% | OVCAR-8 ovarian 80.5% | OVCAR-5 ovarian 110% | OVCAR-4 ovarian 113% | OVCAR-3 ovarian 118% | HS 578T breast 111% | NCI/ADR-RES ovarian 114% | T-47D breast 97.7% | BT-549 breast 137% | MDA-MB-435 melanoma 109% | SW-620 colon 96% | MCF7 breast 96.9% | HCT-116 colon 97.6% | HCC-2998 colon 111% | KM12 colon 112%

CC(=O)OCC(=O)[C@@]1(O)CC[C@H]2[C@@H]3CC(=C(Br)Br)C4=CC(=O)CC[C@]4(C)[C@H]3C(=O)C[C@@]21C
inactive: SR leukemia 115% | RPMI-8226 leukemia 87% | OVCAR-8 ovarian 92.9% | OVCAR-5 ovarian 102% | OVCAR-4 ovarian 96.1% | SK-OV-3 ovarian 72.9% | IGROV1 ovarian 96% | OVCAR-3 ovarian 98.6% | HS 578T breast 90.8% | NCI/ADR-RES ovarian 89.5% | BT-549 breast 73.5% | MDA-MB-435 melanoma 100% | SW-620 colon 95.3% | MCF7 breast 84.4% | HCT-116 colon 68.3% | HCC-2998 colon 95.8% | KM12 colon 93.6%

CC1(c2ccccc2)NC(=O)N(CC(=O)Nc2cccc(I)c2)C1=O (stereo not drawn)
inactive: SR leukemia 71.1% | RPMI-8226 leukemia 74.1% | OVCAR-8 ovarian 91.9% | OVCAR-5 ovarian 89.7% | OVCAR-4 ovarian 90.3% | SK-OV-3 ovarian 87.5% | OVCAR-3 ovarian 90.2% | HS 578T breast 44.9% | NCI/ADR-RES ovarian 92.7% | T-47D breast 81.5% | MDA-MB-435 melanoma 102% | SW-620 colon 92.2% | MCF7 breast 85.5% | HCT-116 colon 97.5% | HCC-2998 colon 106% | KM12 colon 90.9%
